According to PubChem BioAssay (Tox21):
Where “and” joins values, the source holds several entries; their conditions need not be identical. Equal values may be shown once. Records with an inconclusive call do not appear. Entries that show only a call come without a potency. The source holds several records for some structures; these can differ, active in one and inactive in another. Calls of active or inactive are those of the source. Calls come from the whole dose curve; as a rule, active = well fitted activation curve with a large enough effect in the repeat runs; inconclusive = weak or mixed curves; inactive = flat fitted curve, though single readings scatter.

Test: A CellTox Green Cytotoxicity Assay to monitor cytotoxicity in HEK293 cells - 32 hour (AID 1224881); note: nearly all actives have a fitted effect of over 40% in size
Conditions: CellTox Green fluorescence; series mostly up to 76.8 µM; cytotoxicity increase: at the top concentration
Method in brief: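 Each value comes from one timepoint of a single continuous run in which HEK293 cells with CellTox Green were exposed to compound for up to 40 h at 37 C, dye fluorescence rising with cell death.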
Potency is the fitted concentration of half-maximal effect.

Compound | Potency | cytotoxicity increase
CCOc1ccccc1C(N)=O | inactive | –
C/C=C/c1ccc(OCC)c(O)c1 | – | 0.83% (inactive)
Nc1nc(=S)c2[nH]cnc2[nH]1 | inactive | –
O=c1n(CC2CO2)c(=O)n(CC2CO2)c(=O)n1CC1CO1 (centres undefined) | inactive | –
CCC[C@H](N[C@@H](C)C(=O)N1[C@H](C(=O)O)C[C@@H]2CCCC[C@@H]21)C(=O)OCC | inactive | –
O=C1Nc2ccccc2C1(c1ccc(O)cc1)c1ccc(O)cc1 | inactive | –
CC[C@]1(O)C[C@@H]2CN(CCc3c([nH]c4ccccc34)[C@@](C(=O)OC)(c3cc4c(cc3OC)N(C)[C@H]3[C@@](O)(C(=O)OC)[C@H](OC(C)=O)[C@]5(CC)C=CCN6CC[C@]43[C@@H]65)C2)C1 | inactive | –
CCCCCCC(O)CCCCCCCCCCC(=O)O (centres undefined) | inactive | –
CCN(CC)c1ccc2c(C)cc(=O)oc2c1 | inactive | –
NCCO | – | -12.4% (inactive)
CC(=O)OCCOCCOCCOC(C)=O | inactive | –
O=C(O)c1cccc(C(=O)O)c1 | inactive | –
C=C(C)C1CC=C(C)C(OC(C)=O)C1 (centres undefined) | – | -0.451% (inactive)
O=C(Oc1ccccc1)c1ccccc1O | – | 7.47% [at 35.3 µM] (inactive)
CCC(=O)/C=C/C1C(C)=CCCC1(C)C (centres undefined) | 49.1 µM (active) and inactive | –
CC(C)(C)NC(=O)[C@@H]1CN(Cc2cccnc2)CCN1C[C@@H](O)C[C@@H](Cc1ccccc1)C(=O)N[C@H]1c2ccccc2C[C@H]1O | inactive | –
COC(=O)/C=C/c1ccccc1 | inactive and 21.9 µM (active) | –
CC(C)(C)NCC(O)c1cc(O)cc(O)c1 (centres undefined) | – | -3.85% [at 35.3 µM] (inactive)
Cc1ccnc2c1NC(=O)c1cccnc1N2C1CC1 | inactive | –
